# Reference: PubChem BioAssay (EPA / NIEHS)
# Inconclusive results are not listed. The source made the active and inactive calls. Rule for the calls: active = hit-call score of the fitted dose curve at least 0.9, where 1 is the maximum; inconclusive = response in the unintended direction; inactive = score below 0.9.
# What was measured:
# [1] = ACEA_AR_agonist_AUC_viability: ACEA Biosciences xCELLigence Real-Time Cell Analysis on Androgen Receptor Agonism for Viability (AID 2283775);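 for AC50: viability read 80 hours after compound addition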
# In short: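 Viability endpoint from xCELLigence impedance in 22Rv1 prostate cells at 80 h. Eight-point series, 100 uM maximum final.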
# [2] = ACEA_AR_antagonist_AUC_viability: ACEA Biosciences xCELLigence Real-Time Cell Analysis on Androgen Receptor Antagonism for Viability (AID 2283776);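 note: 22Rv1 human prostate cancer cells growing on impedance electrode plates; area under impedance growth curve at 80 h after dosing as viability; hits lower the growth signal relative to DMSO meaning cytotoxicity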
# In short: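 Impedance read-out (RT-CES): area under growth curve at 80 h post-dose, loss of signal scored vs DMSO baseline. 22Rv1 cells; 8-pt 1:4 series, top 100 uM final, ≤0.5% DMSO; biological duplicate.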
# [3] = ACEA_ER_AUC_viability: ACEA Biosciences xCELLigence Real-Time Cell Analysis on Estrogen Receptor Agonism for Viability (AID 2283782);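 note: hit means loss of impedance signal meaning reduced cell growth or viability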
# In short: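 Read-out: real-time electrical impedance (RT-CES) area under curve, loss of signal taken as reduced viability, normalized to DMSO baseline. T-47D cells, charcoal-stripped serum medium, compounds up to 100 uM final, continuous exposure, 80 h.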
# AR (gene 367) = AR (gene 367) (UniProt P10275); assay: ACEA_AR_agonist_80hr: ACEA Biosciences xCELLigence Real-Time Cell Analysis on Androgen Receptor Agonism for Proliferation (AID 2283783);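 note: hits increase impedance growth signal above DMSO baseline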
# AR (gene 367), sequence (P10275 whole entry, looked up): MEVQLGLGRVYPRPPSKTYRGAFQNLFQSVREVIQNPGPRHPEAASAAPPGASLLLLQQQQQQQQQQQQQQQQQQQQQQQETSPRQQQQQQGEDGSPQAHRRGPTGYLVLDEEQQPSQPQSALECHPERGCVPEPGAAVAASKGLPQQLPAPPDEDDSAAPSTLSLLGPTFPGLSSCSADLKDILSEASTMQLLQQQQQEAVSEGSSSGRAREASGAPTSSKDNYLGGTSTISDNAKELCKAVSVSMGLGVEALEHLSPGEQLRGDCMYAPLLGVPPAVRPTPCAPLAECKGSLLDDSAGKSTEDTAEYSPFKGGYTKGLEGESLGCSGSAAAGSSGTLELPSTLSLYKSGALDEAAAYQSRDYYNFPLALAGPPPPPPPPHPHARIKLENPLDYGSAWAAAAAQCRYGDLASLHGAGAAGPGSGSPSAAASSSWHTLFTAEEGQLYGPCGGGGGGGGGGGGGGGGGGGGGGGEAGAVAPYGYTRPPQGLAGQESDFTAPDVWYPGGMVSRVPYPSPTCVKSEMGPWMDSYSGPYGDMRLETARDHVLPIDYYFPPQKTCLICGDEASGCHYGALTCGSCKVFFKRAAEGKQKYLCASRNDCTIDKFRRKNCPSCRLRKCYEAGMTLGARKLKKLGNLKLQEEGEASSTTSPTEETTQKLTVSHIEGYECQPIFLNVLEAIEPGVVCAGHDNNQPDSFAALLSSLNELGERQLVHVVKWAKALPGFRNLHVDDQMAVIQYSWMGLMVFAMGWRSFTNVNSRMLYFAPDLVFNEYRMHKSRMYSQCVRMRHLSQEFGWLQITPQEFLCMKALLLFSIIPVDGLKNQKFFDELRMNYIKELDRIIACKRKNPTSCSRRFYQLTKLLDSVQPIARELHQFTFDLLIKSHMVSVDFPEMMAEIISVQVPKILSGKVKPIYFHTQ
# In short: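 Impedance (RT-CES) growth signal at 80 h post-dose; 22Rv1 cells, 8-pt 1:4 series, top 100 uM final, DMSO ≤0.5%; duplicate plates; gain-of-signal fit relative to DMSO baseline.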
smiles,measurement,setting,value
CCCc1ccc(O)cc1,outcome,[1],inactive
same,outcome,[2],inactive
CC(C)(CO)CO,outcome,[1],inactive
same,outcome,[2],inactive
same,outcome,[3],inactive
same,outcome,AR (gene 367),inactive
c1ccc(Cc2ccccc2)cc1,outcome,[1],inactive
same,AC50,[2],9.27 µM (active)
same,outcome,[3],inactive
CC12CCC(C1)C(C)(C)C2O (centres undefined),outcome,[1],inactive
same,outcome,[2],inactive
same,outcome,[3],inactive
CC(CCO)CC(C)(C)C (centres undefined),outcome,[1],inactive
same,outcome,[2],inactive
same,outcome,[3],inactive
FC(F)(F)c1ccc(Cl)c(Cl)c1,outcome,[1],inactive
same,outcome,[3],inactive
CCCc1ccc(N)cc1,outcome,[1],inactive
same,outcome,[2],inactive
same,outcome,[3],inactive
CCC(C)C1CCCCC1=O (centres undefined),outcome,[1],inactive
same,outcome,[2],inactive
same,outcome,[3],inactive
COc1ccc2[nH]cc(CCNC(C)=O)c2c1,outcome,[1],inactive
same,outcome,[3],inactive
CCCCCCCCOC(C)=O,outcome,[1],inactive
same,outcome,[2],inactive
same,outcome,[3],inactive
CN1CCc2cccc3c2[C@H]1Cc1ccc(O)c(O)c1-3,AC50,[1],11.4 µM (active)
same,AC50,[2],4.25 µM (active)
same,AC50,[3],7.27 µM (active)
CCCCOCCOCCO,outcome,[1],inactive
same,outcome,[2],inactive
CCO[Si](CC)(OCC)OCC,outcome,[1],inactive
same,outcome,[3],inactive
COC(=O)c1ccc(C(=O)OC)cc1,outcome,[1],inactive
same,outcome,[2],inactive
same,outcome,[3],inactive
CC(=O)C1C(=O)C=C(C)OC1=O (centres undefined),outcome,[1],inactive
same,outcome,[2],inactive
same,outcome,[3],inactive
CCC(C)(C)C1CCC(OC)CC1 (centres undefined),outcome,[1],inactive
same,outcome,[2],inactive
same,outcome,[3],inactive
c1coc(CNc2ncnc3nc[nH]c23)c1,outcome,[1],inactive
same,outcome,[2],inactive
CC(=O)C1=C(C)[C@@H]2C[C@@]3(C1)[C@H](C)CC[C@H]3C2(C)C,outcome,[1],inactive
same,outcome,[2],inactive
same,AC50,[3],88.1 µM (active)
CCCCCCOc1ccc(O)cc1,AC50,[1],10.9 µM (active)
same,AC50,[2],10.4 µM (active)
same,AC50,[3],67.3 µM (active)
CC1COC(=O)O1 (centres undefined),outcome,AR (gene 367),inactive
CCC(C)(C)C1CCC(=O)CC1,outcome,AR (gene 367),inactive
